Sm TGR inh = S. mansoni TGR enzyme inhibition | Q962Y6 | purified TGR, DTNB reduction, TNB absorbance 405 nm | Potency, µM (titrated, usually from 114 µM), most hits filed as inhibitors | 360,000 compounds, 3% hits; note: nearly all actives have a fitted effect of over 60% in size
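First, TGR (20 nM dispensed) and NADPH were mixed with compound. Second, a 15 min room-temperature incubation followed. Third, further NADPH and then DTNB were added to start the reaction. Finally, TNB absorbance was monitored kinetically.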
Tb PYK inh = blocks Trypanosoma brucei pyruvate kinase | Q57TT1 | TbPYK enzyme, Kinase-Glo Plus ATP luminescence, 45 min | Potency, µM (series often up to 76.8 µM), most hits filed as inhibitors | 410,000 compounds, 0.12% hits | AID 624173; note: nearly all actives have a fitted effect of over 50% in size
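Activity of T. brucei pyruvate kinase was followed by Kinase-Glo Plus luminescence after the enzyme reacted 45 min at room temperature with 130 uM ADP (final) and substrate. Test compounds were added before ADP at multiple concentrations.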
RE007 growth inh = less growth of the S. pombe RE007 Vpr strain. S. pombe RE007 Vpr strain, BacTiter-Glo ATP luminescence, 24 h. Potency, µM (highest dose often 92.2 µM), usual class: inhibitors. 360,000 compounds, 0.21% hits; active = well fitted falling curve with a large enough effect; inconclusive = small, poorly fitted or top-dose-only effect; inactive = no such curve, though single readings can be large or run the other way; note: nearly all actives have a fitted effect of over 50% in size
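Fission yeast strain RE007, carrying one chromosomally integrated HIV-1 vpr copy, was seeded at OD 0.01 in PMG+AL medium with 23 nL pinned compound. After 24 h at 30 °C and 99% humidity, viability was read by BacTiter-Glo luminescence.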
LmPK inh = blocks Leishmania mexicana pyruvate kinase activity | purified LmPK, Kinase-Glo ATP luminescence, 1 h | Potency, µM (titrated, usually from 57.5 µM), most hits filed as inhibitors | Q27686 | 290,000 compounds, 0.37% hits
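Screened at intermediate enzyme activity to detect both inhibitors and activators: LmPK at 0.1 nM, with a 0.5 nM enzyme column as activation reference. PEP 0.5 mM, ADP 0.1 mM; ATP detected by luminescence after 1 h.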
Giardia FBPA inh = inhibitors of Giardia lamblia fructose-1,6-bisphosphate aldolase; purified Giardia FBPA; Potency, µM (doses to about 59.6 µM), actives largely listed as inhibitors; 290,000 compounds, 0.71% hits; note: nearly all actives have a fitted effect of over 55% in size
Target sequence (A8B2U2 whole entry, looked up): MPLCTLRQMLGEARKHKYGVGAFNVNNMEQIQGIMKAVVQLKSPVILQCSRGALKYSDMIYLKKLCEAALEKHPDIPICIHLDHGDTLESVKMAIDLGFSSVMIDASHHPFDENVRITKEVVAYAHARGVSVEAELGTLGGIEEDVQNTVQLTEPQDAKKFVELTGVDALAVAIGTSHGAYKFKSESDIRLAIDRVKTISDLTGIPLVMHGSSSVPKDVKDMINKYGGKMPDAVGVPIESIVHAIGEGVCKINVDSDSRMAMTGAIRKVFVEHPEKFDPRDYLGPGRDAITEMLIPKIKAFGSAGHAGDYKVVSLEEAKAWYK
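Giardia FBPA (40 nM reagent) was preincubated 10 min at RT with compound (up to 57.5 uM final), then substrate plus GAPDH/TPI/NAD/arsenate coupling system with diaphorase/resazurin was added; resorufin fluorescence (525/598 nm) was read after 20 min.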
Numbers stand for hits. Most compounds without a hit are left out; they make up all but 3.3% or so of the library. Unless noted, calls come from the whole dose curve; as a rule, active = well fitted curve in the direction sought with a large enough effect; inconclusive = small, poorly fitted or top-dose-only effect, or another doubt; inactive = no such curve, though single readings can be large; an effect the other way counts as inactive or inconclusive.

For COc1ccc(S[C@@H](CCN2CC[C@H](C)CCC2=O)c2ccccc2)cc1 the results were Sm TGR inh 40µM, Tb PYK inh inactive and RE007 growth inh inactive.
For S=c1[nH]nc(-c2cc(-c3ccccc3)n[nH]2)n1/N=C/C=C/c1ccco1 the results were Sm TGR inh 11.2µM, Tb PYK inh inconclusive, RE007 growth inh inactive, LmPK inh inactive and Giardia FBPA inh inactive.
For Cc1ccc(N(CC(=O)NCCSCc2ccco2)S(C)(=O)=O)cc1 the results were Sm TGR inh 45µM, Tb PYK inh inactive, RE007 growth inh inactive, LmPK inh inactive and Giardia FBPA inh inactive.
For COc1ccc(NS(=O)(=O)c2ccc(C)c(C(=O)N3CCN(Cc4cc(OC)ccc4OC)CC3)c2)cc1 the results were Tb PYK inh inactive and RE007 growth inh inactive.
For Cc1[nH]n(-c2ccc([N+](=O)[O-])cc2)c(=O)c1C=NCCN1CCN(C(=O)c2ccccc2)CC1 the results were Sm TGR inh inactive, Tb PYK inh inactive, RE007 growth inh inconclusive, LmPK inh 28.2µM and Giardia FBPA inh inactive.
`CCNS(=O)(=O)c1cc(Br)ccc1OC` gave Sm TGR inh inactive, Tb PYK inh inactive, RE007 growth inh inactive, LmPK inh inactive and Giardia FBPA inh inactive.
For CCn1c(Cc2cccs2)nnc1SCC(=O)Nc1ccc(OC)c(OC)c1 the results were Sm TGR inh inactive, Tb PYK inh inactive, RE007 growth inh inactive, LmPK inh inactive and Giardia FBPA inh inactive.
For CC(O)c1nc(C(C)O)n(CC(=O)c2ccccc2)n1 (configuration not stated) the results were Sm TGR inh 45µM, Tb PYK inh inactive and RE007 growth inh inactive.
COc1ccc(-c2nc3ccc(Br)cn3c2CC(=O)N2CCCC2)cc1OC was read as Tb PYK inh inactive and RE007 growth inh inactive.
Screening O=C(Cn1nc(Cl)nc1Cl)c1cc2ccccc2oc1=O returned Sm TGR inh 14.1µM, Tb PYK inh inactive, RE007 growth inh inactive, LmPK inh inactive and Giardia FBPA inh inactive.
Screening O=C(O)CN1C(=O)/C(=C/c2ccc(SCc3ccccc3)o2)SC1=S returned Sm TGR inh 10µM, Tb PYK inh inactive, RE007 growth inh inactive, LmPK inh inactive and Giardia FBPA inh 20µM.
For COc1ccccc1N1CCN(C(=O)c2ccc3nc(-c4ccco4)c(-c4ccco4)nc3c2)CC1 the results were Sm TGR inh 14.1µM, Tb PYK inh inconclusive, RE007 growth inh inactive, LmPK inh inactive and Giardia FBPA inh inactive.
Screening N#Cc1c(-c2ccco2)cc(-c2ccccc2)[nH]c1=O returned Sm TGR inh 8.9µM, Tb PYK inh inactive, RE007 growth inh inactive, LmPK inh inactive and Giardia FBPA inh inconclusive.
Screening O=C(CN1C(=O)CCSc2ccccc21)NC1CCCCC1 returned Sm TGR inh inactive, Tb PYK inh inactive, RE007 growth inh inactive, LmPK inh inactive and Giardia FBPA inh inactive.
`CC(=O)Nc1ccc(NC2=C(Cl)C(=O)c3ccccc3C2=O)cc1` gave Sm TGR inh 0.89µM, Tb PYK inh inactive, RE007 growth inh inactive, LmPK inh inactive and Giardia FBPA inh inconclusive.
CCOC(=O)c1sc2nc(-c3ccco3)c3c(c2c1N)CC(C)(C)OC3 was read as Sm TGR inh 0.891µM, Tb PYK inh inconclusive, RE007 growth inh inactive, LmPK inh inactive and Giardia FBPA inh inconclusive.
COc1cccc(/C=N/Nc2nn3cnnc3c3ccccc23)c1O was read as Sm TGR inh inactive, Tb PYK inh inactive, RE007 growth inh inactive, LmPK inh inactive and Giardia FBPA inh inactive.
`CNC(=O)CC(=O)Nc1ccccc1C(=O)O` gave Sm TGR inh inactive, Tb PYK inh inactive, RE007 growth inh inactive, LmPK inh inactive and Giardia FBPA inh inactive.
O=C(NCc1ccccn1)c1ccc(CS(=O)(=O)Cc2ccc(Cl)cc2)o1 was read as Sm TGR inh 28µM, Tb PYK inh inactive, RE007 growth inh inactive, LmPK inh inactive and Giardia FBPA inh inactive.
For O=c1/c(=C/c2ccco2)sc2n1CN(c1cccc(Br)c1)CN=2 the results were Sm TGR inh 25.1µM, Tb PYK inh inactive, RE007 growth inh inactive, LmPK inh inactive and Giardia FBPA inh inactive.
`Cc1nn(-c2ccc(C(=O)O)cc2)c(C)c1Cl` gave Sm TGR inh inactive, Tb PYK inh inactive, RE007 growth inh inactive, LmPK inh inactive and Giardia FBPA inh inactive.
For N#C/C(=C\c1ccc(OC(=O)c2cccs2)cc1)c1nc2ccccc2[nH]1 the results were Sm TGR inh inactive, Tb PYK inh inactive, RE007 growth inh inactive, LmPK inh inactive and Giardia FBPA inh inactive.

From PubChem BioAssay
